For 39 molecules, AC50 and outcome results are on record in PubChem BioAssay (EPA / NIEHS).

Where a structure was tested more than once in an assay, its records may differ in their call. The source made the active and inactive calls. Rule for the calls: active = hit-call score of the fitted dose curve at least 0.9, where 1 is the maximum; inactive = score below 0.9.

For orientation: AC50 means the midpoint of the concentration-response curve, whichever way the signal moves.

This test can be described thus: APR_HepG2_CellLoss_72hr: Apredica 72-hour HepG2 Assay for Cell Loss (AID 2282915). The conditions noted are these: high-content imaging. As for the experimental part: APR_HepG2_72hr is a cell-based, multiplexed-readout assay that uses HepG2, a human liver cell line, with measurements taken at 72 hours after chemical dosing in a 384-well plate.APR_HepG2_CellLoss_72hr is one of 10 assay component(s) measured or calculated from the APR_HepG2_72hr assay. It is designed to make measurements of cell number, a form of viability reporter, as detected with fluorescence intensity signals by HCS Fluorescent Imaging technology.Data from the assay component APR_HepG2_CellLoss_72hr was analyzed into 1 assay endpoint. This assay endpoint, APR_HepG2_CellLoss_72hr, was analyzed with bidirectional fitting relative to DMSO as the negative control and baseline of activity. Using a type of viability reporter, measures of all nuclear dna for gain or loss-of-signal activity can be used to understand the viability at the cellular-level. Furthermore, this assay endpoint can be referred to as a secondary readout, because this assay has produced multiple assay endpoints where this one serves a viability function. To generalize the intended target to other relatable targets, this assay endpoint is annotated to the cell cycle intended target family, where the subfamily is proliferation.
Cells were treated with dimethyl sulfoxide (DMSO) as a solvent control at a final concentration of 0.5% v/v or with compounds in DMSO with a resulting final DMSO concentration of 0.5% v/v. Compound treatment was done at concentrations of 0.39, 0.78, 1.56, 3.12, 6.24, 12.5, 25, 50, 100, and 200 uM in duplicate on each plate. Cells were treated with compounds for 1, 24, or 72 hr. Carbonyl […] m-chloro-phenylhydrazone (CCCP) and taxol were used as positive controls for mitochondrial function and cytoskeletal stability, respectively; DMSO served as the negative control for this experiment. Cells were fixed by the direct addition of 50 uL formaldehyde in Hank's Balanced Salt Solution (HBSS) to a final concentration of 3.7%. After incubation in the fixation medium for 30 min at room temperature (293-298 K), cells were rinsed twice with HBSS and treated with cell permeabilization buffer (16 uL of 0.5% Triton X-100) for 10 min at room temperature (293-298 K) before labeling. For mitochondrial membrane potential and mitochondrial measurements, pre-fixed cells were incubated with 50 uL of MitoTracker Red CMXRos (Invitrogen) at a concentration of 250 nM for 30 min before fixation. In the remaining cases, post-fixed cells were labeled by incubation with a multiplexed mixture of primary antibodies in HBSS for 60 min at room temperature (293-298 K) to detect immunoreactivity of c-Jun (1:500), phospho-histone H3 (1:100), phospho-histone H2A.x (1:200), p53 (1:400), alpha-tubulin (1:200) and Hoechst 33342 (2 ug/mL). Cells were labeled for multiplexed imaging on two separate plates: a) Hoechst 33342, MitoTracker Red, phospho-histone H3, and alpha-tubulin, and b) Hoechst 33342, phospho-histone H2A.x, and c-Jun. A final rinse with HBSS (50 uL) was performed before analysis. The primary and secondary antibodies for the proteins were phospho-histone H3 (rabbit anti-phospho-histone H3 and FITC-donkey anti-rabbit IgG), phospho-histone H2A.x (mouse anti-phospho-histone H2A.x and FITC-donkey anti-mouse IgG), c-Jun (rabbit anti-phospho-c-Jun and Cy3-donkey anti-rabbit IgG), p53 (sheep anti-p53 and Cy5-donkey anti-sheep IgG), alpha-tubulin (mouse anti-alpha-tubulin and Cy5-donkey anti-mouse IgG). These antibodies are available as the CellCiphr HepG2 assay kit (Millipore).Digital images of each well were captured using a Cellomics ArrayScan VTI (Thermo Scientific Cellomics) (0.8 NA objective, 0.63x optical coupler, and XF-93 filter set) at 20x magnification. The images were acquired using the autofocus feature of the ArrayScan instrument, which entails the following steps. First, the camera focuses on channel 1 (Hoechst 33342), where nuclei are identified. Second, a Z offset of 1 um is used for capturing mitochondria (MitoTracker Red). […]
With `S=C([S-])NCCNC(=S)[S-].[Mn+2]`, the AC50 was 11.5 µM (active).
Consider `CN(C)C(=O)Nc1ccc(Cl)c(Cl)c1`, for which the outcome was inactive.
As to `CCC(C)OC(=O)N1CCCCC1CCO` (stereo not given), the call was inactive.
Take `CCOC(=O)C(C)Oc1ccc(Oc2cnc3cc(Cl)ccc3n2)cc1` (stereo not given): the AC50 was 80.6 µM (active).
As to `C#CCOC(=O)[C@@H](C)Oc1ccc(Oc2ncc(Cl)cc2F)cc1`, the result was inactive.
Still for that read-out and setting: next, `CCC(O)=C1C(=O)CC(C(=O)O)CC1=O` (stereo not given): “inactive”; `CSC(=O)c1cccc2nnsc12`: “inactive”.
Regarding `CC(C)CCCCCCc1ccc(O)cc1`, the AC50 was 28.8 µM (active).
Take `COC(=O)c1ccc(I)cc1S(=O)(=O)NC(=O)Nc1nc(C)nc(OC)n1`: the result was inactive.
Take `N#CSCSc1nc2ccccc2s1`: the AC50 was 10 µM (active).
For `CCN(CC)C(=O)c1cccc(C)c1`, the result was inactive.
For `C=CCOC(Cn1ccnc1)c1ccc(Cl)cc1Cl` (stereo not given), the AC50 is 78.2 µM (active).
Regarding `COc1nc(C)nc(NC(=O)NS(=O)(=O)c2ccccc2OCCCl)n1`, the call was inactive.
Still for that read-out and setting: the entry for `CCCCOC(=O)C(C)Oc1ccc(Oc2ccc(C(F)(F)F)cn2)cc1` (stereo not given) is “inactive”; for `COCCO` it is “inactive”.
Regarding `S=C(S)NCCNC(=S)S.[Mn+2].[S-]C([S-])=NCCN=C([S-])[S-].[Zn+2]`, the AC50 was 46.5 µM (active) [middle of 5 runs] and the result was inactive.
For `O=C(O)C1(C(=O)Nc2ccc(Cl)cc2Cl)CC1`, the molecule was called inactive.
For the molecule `CC(=O)S[C@@H]1CC2=CC(=O)CC[C@]2(C)[C@H]2CC[C@@]3(C)[C@@H](CC[C@@]34CCC(=O)O4)[C@H]12`, the AC50 was 39.3 µM (active).
Consider `CCCN(CCC)c1c([N+](=O)[O-])cc(C(F)(F)F)c(N)c1[N+](=O)[O-]`, for which the AC50 was 33 µM (active).
Still for that read-out and setting: next, `CCOC(=O)C(C)Oc1ccc(Oc2nc3ccc(Cl)cc3o2)cc1` (stereo not given): 90.1 µM (active).
For the molecule `C#C[C@]1(O)CC[C@H]2[C@@H]3CCC4=CC(=O)CC[C@@H]4[C@H]3CC[C@@]21CC`, the molecule was classed as inactive.
Same read-out and setting: next, `CCCCC(CC)COC(=O)c1ccccc1C(=O)O` (stereo not given): “inactive”; `O=C(c1ccc(O)cc1O)c1ccc(O)cc1O`: “inactive”.
Regarding `C[C@]12CC[C@@H]3c4ccc(O)cc4C[C@@H](CCCCCCCCCS(=O)CCCC(F)(F)C(F)(F)F)[C@H]3[C@@H]1CC[C@@H]2O` (stereo not given in full), the call was inactive.
On the same count and under the same terms, the entry for `COC(=O)c1ccccc1S(=O)(=O)NC(=O)Nc1nc(OC(F)F)cc(OC(F)F)n1` is “inactive”; for `O=C(O)c1ccccc1` it is “inactive”.
In the case of `CCSC(=O)N(CC(C)C)CC(C)C`, the molecule was classed as inactive.
For `O=C(Nc1ccc([N+](=O)[O-])cc1Cl)c1cc(Cl)ccc1O`, the AC50 was 0.331 µM (active).
The same measure, in the same setting: next, `Cc1nn(C)c(Oc2ccccc2)c1C=NOCc1ccc(C(=O)OC(C)(C)C)cc1`: 19.8 µM (active).
As for `COC(=O)c1ccccc1C(=O)O`, the result was inactive.
With `CCCOC(=O)c1ccc(C(=O)OCCC)nc1`, the call was inactive.
Same read-out and setting: next, `COC(=O)c1ccc(CNS(C)(=O)=O)cc1S(=O)(=O)NC(=O)Nc1nc(OC)cc(OC)n1`: “inactive”.
Take `CCOC(=O)NCCOc1ccc(Oc2ccccc2)cc1`: the concentration at half-maximal activity (AC50) was 52.8 µM (active).
Still for that read-out and setting: next, `CCN(Cc1c(F)cccc1Cl)c1c([N+](=O)[O-])cc(C(F)(F)F)cc1[N+](=O)[O-]`: 33.5 µM (active).
On to `O=C(c1ccccc1)C1CCCCC1`, for which the outcome was inactive.
For `COC(=O)CSc1cc(N=c2sc(=O)n3n2CCCC3)c(F)cc1Cl`, the AC50 was 98.9 µM (active).
On to `CCCOC(=O)NCCCN(C)C`, for which the outcome was inactive.
For `CCCCC(CC)CN1C(=O)C2C3C=CC(C3)C2C1=O` (stereo not given), the AC50 was 93.2 µM (active).
Regarding `c1ccc(Nc2ccccc2)cc1`, the outcome was inactive.
